Measured values published in PubChem BioAssay (Tox21).
Records with an inconclusive call do not appear. Activity calls are given as the source filed them. Unless noted, calls come from the whole dose curve; as a rule, active = well fitted curve in the direction sought with a large enough effect in the repeat runs; inconclusive = weak or mixed curves; inactive = no such curve, though single readings can be large; an effect the other way counts as inactive or inconclusive.

Columns and labels:
[1] = qHTS assay to identify small molecule agonists of the RXR signaling pathway - cell viability counter screen (AID 1159529);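 note: HEK 293T cells carrying an RXR-alpha UAS beta-lactamase reporter; nearly all actives have a fitted effect of over 50% in size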
In short: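 Same-well viability check after the LiveBLAzer FRET read: CellTiter-Glo added, luminescence measured after 30 min at room temperature. Reporter HEK 293T cells had been treated with compounds for 16 hr following a 5 hr preincubation.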

[2] = qHTS assay to identify small molecule antagonists of the retinoid acid receptor (RAR) signaling pathway - cell viability counter screen (AID 1159551); note: nearly all actives have a fitted effect of over 35% in size
In short: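 Cells (C3RL4) are plated, incubated overnight, dosed with compound in DMSO, then given retinol at 1 uM final. After 6 h at 37 C, CellTiter-Glo is added and luminescence read following 30 min at room temperature.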

[3] = qHTS assay to identify small molecule antagonists of the retinoic acid receptor (RAR) signaling pathway (AID 1159552; note: nearly all actives have a fitted effect of over 50% in size)
In short: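 Readout: luciferase luminescence, 30 min post-reagent at RT. Setup: C3RL4 RARE reporter cells, compounds plus retinol 1 uM final, 6 hr incubation at 37 C and 5% CO2.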

[4] = qHTS assay to identify small molecule agonists of the retinoic acid receptor (RAR) signaling pathway (AID 1159553)
In short: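 Seed C3RL4 reporter cells at 1,000 per well and incubate overnight at 37 C. Add compounds in DMSO, incubate 6 hr. Add luciferase reagent, wait 30 min at room temperature, read luminescence.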

[5] = qHTS assay to identify small molecule antagonists of the estrogen related receptor (ERR) signaling pathway from Tox21 library - cell viability counter screen (AID 1224834); note: nearly all actives have a fitted effect of over 30% in size
In short: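 ERR cells, 2,000/well; 6 h settle at 37 C/5% CO2; pin-tool compound transfer in DMSO; 17.5 h at 37 C; CellTiter-Fluor, 30 min; fluorescence intensity.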

[6] = target: Luciferin 4-monooxygenase (Photinus pyralis) (UniProt P08659); assay: qHTS assay to identify small molecule inhibitors of firefly luciferase (AID 1224835); note: nearly all actives have a fitted effect of over 25% in size
Chain of Luciferin 4-monooxygenase (Photinus pyralis) (P08659 whole entry, looked up): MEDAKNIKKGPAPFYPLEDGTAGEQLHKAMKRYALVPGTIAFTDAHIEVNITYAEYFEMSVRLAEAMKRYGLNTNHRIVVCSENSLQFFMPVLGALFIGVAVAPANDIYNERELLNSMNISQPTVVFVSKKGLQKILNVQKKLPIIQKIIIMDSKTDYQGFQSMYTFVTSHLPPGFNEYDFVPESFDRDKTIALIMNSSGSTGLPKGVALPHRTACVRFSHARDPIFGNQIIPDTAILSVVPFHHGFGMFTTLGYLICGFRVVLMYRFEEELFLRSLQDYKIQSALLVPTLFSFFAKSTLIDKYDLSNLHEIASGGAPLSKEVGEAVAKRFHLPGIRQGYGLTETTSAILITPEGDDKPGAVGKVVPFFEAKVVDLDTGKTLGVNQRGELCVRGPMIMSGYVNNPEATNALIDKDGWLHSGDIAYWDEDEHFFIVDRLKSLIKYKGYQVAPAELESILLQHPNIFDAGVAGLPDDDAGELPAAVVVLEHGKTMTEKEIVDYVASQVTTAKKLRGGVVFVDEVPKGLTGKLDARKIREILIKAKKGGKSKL
In short: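 Inhibition of purified Photinus luciferase is measured by luminescence. Substrate levels (D-luciferin, ATP) sit at their KM values. Each compound is tested in a concentration series.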

[7] = qHTS assay to identify small molecule agonists of the constitutive androstane receptor (CAR) signaling pathway - cell viability counter screen (AID 1224836); note: nearly all actives have a fitted effect of over 45% in size
In short: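 Compound titrations (15 concentrations) went onto HepG2-CYP2B6-hCAR cells 4 h after seeding, alongside PK11195 at a final 0.75 uM; a 23 h, 37 C/5% CO2 incubation preceded CellTiter-Fluor viability measurement.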

[8] = qHTS assay to identify small molecule antagonists of the constitutive androstane receptor (CAR) signaling pathway - cell viability counter screen (AID 1224837); note: nearly all actives have a fitted effect of over 45% in size
In short: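 Viability was measured with CellTiter-Fluor in a HepG2 line carrying stably transfected hCAR and a CYP2B6-2.2kb construct. Cells were exposed for 23 hr at 37 C to 15 compound concentrations with 50 nM CITCO as agonist.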

[9] = qHTS assay to identify small molecule antagonists of the estrogen related receptor signaling pathway with the pleiotropic PPARgamma coactivator (PGC) from Tox21 10K library - cell viability counter screen (AID 1224840; active = well fitted cell-killing curve with a large enough effect in the repeat runs, not every such curve was filed as active; note: nearly all actives have a fitted effect of over 40% in size)
In short: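 Multiplexed viability counter screen in the PGC/ERR cell line: cells treated with DMSO-dissolved compounds for 17.5 hours at 37 C, then viability measured as CellTiter-Fluor fluorescence.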

[10] = qHTS assay to identify small molecule agonists of the hypoxia (HIF-1) signaling pathway - cell viability counter screen (AID 1224844; calls by dose curve; note: nearly all actives have a fitted effect of over 50% in size)
In short: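 Cytotoxicity was measured in parallel with the HRE-driven beta-lactamase readout: after 17 hrs of compound exposure at 37C, HRE-bla ME-180 cells received CellTiter-Glo and luminescence was recorded 30 min later.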

[11] = qHTS assay to identify small molecule agonists of the hypoxia (HIF-1) signaling pathway (AID 1224846; active = well fitted activation curve with a large enough effect in the signal ratio in the repeat runs, not every such curve was filed as active; the % refers to the signal ratio)
In short: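 Compounds from the Tox21 10K library, dissolved in DMSO, are tested for induction of a hypoxia response element–controlled beta-lactamase reporter in ME-180 cells. Exposure lasts 17 hrs at 37C after a 5 hr settling period, followed by CCF4-AM FRET substrate.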

[12] = target: Thyrotropin receptor (Homo sapiens) (UniProt P16473); assay: qHTS assay to identify small molecule agonists of the thyroid stimulating hormone receptor (TSHR) signaling pathway (AID 1224843; calls by dose curve; note: nearly all actives have a fitted effect of over 45% in size)
Chain of Thyrotropin receptor (Homo sapiens) (P16473 whole entry, looked up): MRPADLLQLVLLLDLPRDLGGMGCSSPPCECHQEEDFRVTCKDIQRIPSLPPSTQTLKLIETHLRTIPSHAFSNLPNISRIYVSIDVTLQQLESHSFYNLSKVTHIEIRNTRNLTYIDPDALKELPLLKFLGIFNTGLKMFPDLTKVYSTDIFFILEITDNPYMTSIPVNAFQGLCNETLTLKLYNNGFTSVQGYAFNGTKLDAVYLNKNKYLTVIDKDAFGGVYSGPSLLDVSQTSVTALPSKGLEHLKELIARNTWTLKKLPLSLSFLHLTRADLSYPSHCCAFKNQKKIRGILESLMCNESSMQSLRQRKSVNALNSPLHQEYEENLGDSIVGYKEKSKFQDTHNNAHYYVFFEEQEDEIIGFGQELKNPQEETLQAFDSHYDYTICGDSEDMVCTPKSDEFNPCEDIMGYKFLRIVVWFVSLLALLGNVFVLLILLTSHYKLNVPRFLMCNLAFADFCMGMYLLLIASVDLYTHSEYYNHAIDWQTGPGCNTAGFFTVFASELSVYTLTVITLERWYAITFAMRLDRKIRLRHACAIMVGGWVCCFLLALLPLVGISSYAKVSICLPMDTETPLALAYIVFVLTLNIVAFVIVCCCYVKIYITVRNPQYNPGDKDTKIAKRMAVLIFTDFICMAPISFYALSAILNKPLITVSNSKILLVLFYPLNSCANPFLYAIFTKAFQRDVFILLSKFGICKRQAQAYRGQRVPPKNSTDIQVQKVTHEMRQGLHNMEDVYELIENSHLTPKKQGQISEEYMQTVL
In short: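 Agonist activity read as cAMP rise via d2/cryptate HTRF competition, 1 h room-temperature detection, in HEK293 cells expressing TSHR. Fifteen-point titrations, each run in triplicate, with a 30 min room-temperature incubation beforehand.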

[13] = qHTS assay to identify small molecule agonists of H2AX (AID 1224845; active = well fitted activation curve with a large enough effect in the signal ratio in the repeat runs, not every such curve was filed as active; the % refers to the signal ratio)
In short: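 Phospho-H2AX Ser139 measured by HTRF (ex 320 nm; em 665 and 620 nm) after 24 hr antibody incubation. Compounds, 15 concentrations, 0.76% DMSO, were applied to CHO-K1 cells for 3hr at 37C before lysis.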

[14] = target: Nuclear receptor subfamily 1 group I member 3 (Homo sapiens) (UniProt Q14994); assay: qHTS assay to identify small molecule antagonists of the constitutive androstane receptor (CAR) signaling pathway (AID 1224838);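 note: HepG2 cells stably expressing hCAR with CYP2B6 luciferase reporter stimulated by CITCO; nearly all actives have a fitted effect of over 40% in size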
Chain of Nuclear receptor subfamily 1 group I member 3 (Homo sapiens) (Q14994 whole entry, looked up): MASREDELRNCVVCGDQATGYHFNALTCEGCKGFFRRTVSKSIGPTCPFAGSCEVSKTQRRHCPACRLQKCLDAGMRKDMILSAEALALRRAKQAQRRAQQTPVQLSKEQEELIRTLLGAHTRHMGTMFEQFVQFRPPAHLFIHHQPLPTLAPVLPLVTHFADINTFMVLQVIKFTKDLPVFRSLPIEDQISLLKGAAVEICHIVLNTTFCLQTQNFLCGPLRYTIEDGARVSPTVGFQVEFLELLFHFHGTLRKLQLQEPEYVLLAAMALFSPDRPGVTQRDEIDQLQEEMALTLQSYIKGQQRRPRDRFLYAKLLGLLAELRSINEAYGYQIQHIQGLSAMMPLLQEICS
In short: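 Antagonist mode used CITCO at a final 50 nM to activate CAR in human hepatoma HepG2 cells carrying stable hCAR and a 2.2 kb CYP2B6 promoter-luciferase construct. Compounds were tested at 15 concentrations over 24 h, with luminescence as the end point.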

[15] = target: Nuclear receptor subfamily 1 group I member 3 (Homo sapiens) (UniProt Q14994); assay: qHTS assay to identify small molecule agonists of the constitutive androstane receptor (CAR) signaling pathway (AID 1224839); note: nearly all actives have a fitted effect of over 15% in size
In short: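 In this screen, CAR-driven CYP2B6 promoter activity is measured by luminescence in HepG2-CYP2B6-hCAR cells after 24 h with test compounds and 0.75 uM PK11195 (final concentration).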

[16] = qHTS assay to identify small molecule antagonists of the estrogen related receptor signaling pathway with the pleiotropic PPARgamma coactivator (PGC) from Tox21 10K library (AID 1224841; call rule not given here; note: actives are mostly falling curves and most rising ones were filed inactive; nearly all actives have a fitted effect of over 50% in size)
In short: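 Steps: plate 2,000 PGC/ERR cells per well; incubate 6 h at 37 C with 5% CO2; transfer compounds from DMSO stocks by pin tool; incubate 18 h at 37 C; add One-Glo; measure luminescence 30 min later.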

[17] = qHTS assay to identify small molecule agonists of H2AX - cell viability counter screen (AID 1224847; calls by dose curve; note: top concentration of the series differs between compounds; nearly all actives have a fitted effect of over 30% in size)
In short: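 Read-out: CellTiter-Glo luminescence, 30 min RT. Cells: wild-type CHO-K1, 1000/well, 10% FBS, plated overnight at 37C. Treatment: 15 concentrations, 3 hr, 37C, 0.76% DMSO.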

[18] = qHTS assay to identify small molecule antagonists of the estrogen related receptor (ERR) signaling pathway from Tox21 library (AID 1224848); note: nearly all actives have a fitted effect of over 50% in size
In short: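 Luciferase luminescence (ONE-Glo, 30 min room temperature) was the read-out. Cells of the NTP-supplied ERR line, 2,000 per well, were given 6 h at 37 C before compound addition in DMSO and 18 h exposure at 37 C.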

[19] = qHTS assay to identify small molecule agonists of the estrogen related receptor (ERR) signaling pathway from Tox21 library (AID 1224849; calls by dose curve; note: nearly all actives have a fitted effect of over 15% in size); conditions: ERR reporter cell line, ONE-Glo luciferase, 18 h; at 92.4 µM (top of the series) unless noted
In short: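 Cells carrying the ERR reporter were plated and allowed to settle for 6 h, exposed to library compounds for 18 h at 37 C, then lysed with ONE-Glo and luminescence measured.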

[20] = qHTS assay to identify small molecule agonists of the estrogen related receptor signaling pathway with the pleiotropic PPARgamma coactivator (PGC) from Tox21 10K library (AID 1224842); note: nearly all actives have a fitted effect of over 15% in size
In short: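 Luminescence from One-Glo (30 min, room temperature) measured after PGC/ERR cells had 18 h at 37 C with pinned compound (23 nL in DMSO). Cells had been seeded at 2,000 per well and pre-incubated 6 h.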
% is set by controls: 0 for no effect and ±100 for the full control effect.

N#Cc1ccccc1C#N
inactive: Potency [1] | outcome [2] | outcome [3] | Potency [4] | outcome [5] | Potency [6] | outcome [7] | outcome [8] | outcome [9] | outcome [10] | outcome [11]

COCc1nnc(-c2ccc[n+]([O-])c2)n1-c1c(Cl)c(Cl)cc2[nH]c(=O)c(=O)[nH]c12
inactive: Potency [1] | outcome [2] | outcome [3] | Potency [4] | outcome [5] | Potency [6] | outcome [7] | outcome [8] | outcome [9] | Potency [12] | outcome [10] | outcome [13] | outcome [11]

O=P(O)(O)C(O)(Cc1cccnc1)P(=O)(O)O
inactive: Potency [1] | outcome [2] | outcome [3] | Potency [4] | outcome [5] | Potency [6] | outcome [7] | outcome [14] | Potency [15] | outcome [9] | outcome [10] | outcome [13]

CCCCCCCCCCCCCCBr
inactive: Potency [1] | outcome [2] | outcome [3] | Potency [4] | outcome [5] | Potency [6] | outcome [7] | outcome [8] | outcome [9] | Potency [12] | outcome [10] | outcome [13]

CC/C=C\CCCCCCCCCCOC(C)=O
inactive: Potency [1] | outcome [2] | outcome [3] | Potency [4] | outcome [5] | Potency [6] | outcome [7] | outcome [14] | Potency [15] | Potency [16] | Potency [12] | outcome [13] | outcome [17] | outcome [18] | activity change, positive = activation [19] 0.807%

CCCCCCCCCCCC(C)=O
inactive: Potency [1] | outcome [2] | outcome [3] | Potency [4] | outcome [5] | Potency [6] | outcome [7] | outcome [8] | outcome [9] | Potency [16] | Potency [12] | outcome [10] | outcome [17] | outcome [18] | activity change, positive = activation [19] -0.269%

CCCCCC(CC)OC(=O)CCCOc1ccc(Cl)cc1Cl (stereo not drawn)
inactive: Potency [1] | outcome [2] | outcome [3] | Potency [4] | outcome [5] | Potency [6] | outcome [7] | outcome [8] | outcome [9] | outcome [10] | outcome [13] | outcome [18] | activity change, positive = activation [19] 6.42%

N=C(N)S(=O)O
inactive: Potency [1] | outcome [2] | outcome [3] | Potency [4] | outcome [5] | Potency [6] | outcome [7] | outcome [8] | outcome [9] | Potency [16] | Potency [12] | outcome [10] | outcome [13] | outcome [17] | outcome [18] | activity change, positive = activation [19] 2.21%

C=CC(=O)OCCOCCOCC
inactive: Potency [1] | outcome [2] | outcome [3] | Potency [4] | outcome [5] | Potency [6] | outcome [7] | outcome [8] | outcome [9] | Potency [16] | outcome [10] | outcome [13] | outcome [11] | outcome [18]

CCC(=O)OCCOc1ccccc1
inactive: Potency [1] | outcome [2] | outcome [3] | Potency [4] | outcome [5] | Potency [6] | outcome [7] | outcome [8] | outcome [9] | Potency [12] | outcome [10] | outcome [13] | outcome [11] | outcome [17]

CCCCCCCOC(C)=O
inactive: Potency [1] | outcome [2] | outcome [3] | Potency [4] | outcome [5] | Potency [6] | outcome [7] | outcome [8] | outcome [9] | Potency [12] | outcome [10] | outcome [13] | outcome [11] | outcome [17]

O=S(=O)(O)c1cc(I)c(O)c2ncccc12
inactive: Potency [1] | outcome [2] | outcome [3] | Potency [4] | outcome [5] | Potency [6] | outcome [7] | outcome [8] | outcome [9] | Potency [16] | Potency [12] | outcome [10] | outcome [11] | outcome [17] | outcome [18] | activity change, positive = activation [19] 2.69% [at 42.5 µM]

C=CCn1cc[n+](C)c1
inactive: Potency [1] | outcome [2] | outcome [3] | Potency [4] | outcome [5] | Potency [6] | outcome [7] | outcome [8] | Potency [16] | Potency [12] | outcome [10] | outcome [13] | outcome [18] | activity change, positive = activation [19] 5.14%

CC(C)(Sc1cc(C(C)(C)C)c(O)c(C(C)(C)C)c1)Sc1cc(C(C)(C)C)c(O)c(C(C)(C)C)c1
inactive: Potency [1] | outcome [2] | outcome [3] | Potency [4] | outcome [5] | Potency [6] | outcome [7] | outcome [8] | Potency [16] | Potency [20] | Potency [12] | outcome [10] | outcome [13] | outcome [17] | outcome [18] | activity change, positive = activation [19] 3.41% [at 42.5 µM]

Nc1ccc(C(=O)NCC(=O)O)cc1
inactive: Potency [1] | outcome [2] | outcome [3] | Potency [4] | outcome [5] | Potency [6] | outcome [7] | outcome [8] | outcome [9] | outcome [10] | outcome [11] | outcome [17]

CC(=O)OCC(=O)[C@@]1(O)CC[C@H]2[C@@H]3CCC4=CC(=O)C=C[C@]4(C)[C@H]3[C@@H](O)C[C@@]21C
inactive: Potency [1] | outcome [2] | outcome [3] | Potency [4] | outcome [5] | Potency [6] | outcome [7] | outcome [8] | outcome [9] | outcome [10] | outcome [13] | outcome [17]

O=C(CCBr)N1CCN(C(=O)CCBr)CC1
inactive: Potency [1] | outcome [2] | outcome [3] | Potency [4] | outcome [5] | Potency [6] | outcome [7] | outcome [8] | outcome [9] | Potency [12] | outcome [10] | outcome [13] | outcome [11] | outcome [17]

C=CC(=O)CC
inactive: Potency [1] | outcome [2] | outcome [3] | Potency [4] | outcome [5] | Potency [6] | outcome [7] | outcome [8] | Potency [16] | Potency [12] | outcome [10] | outcome [13] | outcome [11] | outcome [17] | outcome [18] | activity change, positive = activation [19] -1.79%

CCC(C)SSC(C)CC (stereo not drawn)
inactive: Potency [1] | outcome [2] | outcome [3] | Potency [4] | outcome [5] | Potency [6] | outcome [7] | outcome [8] | outcome [9] | Potency [12] | outcome [10] | outcome [13] | outcome [11] | outcome [17]
